Source: PubChem BioAssay
Hits are enriched below; roughly 0.9% of the tested compounds scored in any of these assays.
ugtP null kill – growth inhibition of ugtP-null S. aureus, primary screen, RN4220 ugtP deletion, OD600 | 16 h | growth inhibition, % (test concentration not listed) | 0.54% of 330,000 active | AID 1259309, 2017; in the data active = growth inhibition above about 68%;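 also: plate controls were untreated wells for no effect and antibiotic for full effect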
PfHsp40 rescue – rescue of yeast from PfHsp40 toxicity, primary screen, S. cerevisiae, ATP luminescence | 0.68% of 340,000 active | S. cerevisiae expressing PfHsp40, growth rescue | growth rescue, % at 12.5 µM | AID 504582, 2011; in the data active = growth rescue above about 28%, passing the limit was not always enough; inconclusive = no clear call, values can overlap the other calls;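 also: yeast W303a lacking pdr1 and pdr3 grown in galactose medium; growth measured after three days at 30 °C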
Mtb betalactam – beta-lactam sensitization of Mtb H37Rv, H37Rv; inhibition, % at 25 µM; 0.27% of 330,000 active; AID 434955, 2010; M. tuberculosis H37Rv growth with meropenem, percent inhibition; call rule not given here;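 also: growth measured after seven days incubation then overnight dye step; 0% = bacteria only wells and 100% = bacteria with antibiotic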
RN4220 kill – growth inhibition of S. aureus RN4220, primary screen, OD600 | 16 h | inhibition, % (concentration not given with the values) | 0.33% of 330,000 active; in the data active = inhibition above about 85%;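 also: plate controls were untreated cells for no effect and reference antibiotic for full effect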
BioA inh – M. tuberculosis BioA enzyme inhibitors, primary screen, biochemical, plate reader, single point, HTS; 7,8-diaminopelargonic acid synthase BioA (Mycobacterium tuberculosis); purified M. tuberculosis BioA enzyme; inhibition, % at 9.99 µM; 0.096% of 360,000 active; in the data active = inhibition above about 40%; inconclusive = no clear call, values can overlap the other calls
An asterisk follows results filed as active.

How did Cc1cc(NN=Cc2ccc(Br)cc2)nc(-n2nc(C)cc2C)n1 do in these assays?
ugtP null kill: -25; RN4220 kill: 6

Results for N#CC(=NNc1cccc([N+](=O)[O-])c1)C(=O)c1ccc(Br)cc1 ?
ugtP null kill: 89*; RN4220 kill: 94*

How did O=C(N/N=C/c1coc2ccccc2c1=O)c1cc(Br)ccc1O do in these assays?
PfHsp40 rescue: 89*; Mtb betalactam: -19; BioA inh: 0

Results for CCN1C(=O)C2C(c3ccc(-c4ccc(C(C)=O)cc4)cc3)N3CCC[C@@]3(C(=O)OC)C2C1=O (stereo not given in full) ?
ugtP null kill: 10; RN4220 kill: 4

Results for CN1CCN(c2ccc(NC(=O)c3cccc(OCc4ccccc4)c3)cc2)CC1 ?
ugtP null kill: -2; PfHsp40 rescue: 0; Mtb betalactam: 99; RN4220 kill: -6; BioA inh: -2

Results for COc1cc(NN=Cc2ccccc2O)ncn1 ?
ugtP null kill: -3; RN4220 kill: 3

What do the screens show for `NNC(=O)c1ccc2nc(-c3ccc(Br)cc3)cn2c1`?
PfHsp40 rescue: 71*; Mtb betalactam: 23

Results for C=CCNC(=O)c1n[nH]c2c1CC(C(C)(C)CC)CC2 (stereo not given) ?
ugtP null kill: 9; PfHsp40 rescue: 96*; Mtb betalactam: -17; RN4220 kill: 6; BioA inh: 0

Results for CC(C)=CCc1c(O)ccc(C(=O)Cc2ccccc2)c1O ?
ugtP null kill: 21; PfHsp40 rescue: 611*; Mtb betalactam: -11; RN4220 kill: -3; BioA inh: 3

How did CCCn1nc(C(=O)NNC(=O)c2ccc(C)c(C)c2)c2ccccc2c1=O do in these assays?
PfHsp40 rescue: -1; Mtb betalactam: 94

Results for O=C(CSc1nc2ccccc2c(=O)n1Cc1ccco1)N1CCCCCC1 ?
ugtP null kill: -11; PfHsp40 rescue: -1; Mtb betalactam: 3; RN4220 kill: -2; BioA inh: 0

How did CCCNC(=O)c1nnsc1S(=O)c1ccc(Cl)cc1 (stereo not given) do in these assays?
ugtP null kill: 100*; PfHsp40 rescue: 16; RN4220 kill: 98*

How did CCCCCCCCNC(=O)CCNC(=O)c1ccc(C(C)(C)C)cc1 do in these assays?
ugtP null kill: -21; PfHsp40 rescue: 47*; Mtb betalactam: 99; RN4220 kill: 2; BioA inh: -1

Results for COC(=O)C1=C(c2ccccc2OCc2ccccc2)CC2CCC1N2C(=O)NCCOc1ccc(OC)cc1 (stereo not given) ?
ugtP null kill: -15; RN4220 kill: -10

Results for COc1cccc(/C=C2\SC(=S)N(NS(=O)(=O)c3ccccc3)C2=O)c1OC ?
ugtP null kill: 17; PfHsp40 rescue: 11; Mtb betalactam: -5; RN4220 kill: 31; BioA inh: 1

Results for O=C(c1ccc(CS(=O)Cc2ccc(Cl)cc2)o1)N1CCN(c2ccccc2F)CC1 (stereo not given) ?
ugtP null kill: 99*; PfHsp40 rescue: 0; Mtb betalactam: 4; RN4220 kill: -10; BioA inh: 2

What do the screens show for `Cc1ccc(-n2c(/C=C/c3ccc4c(c3)OCO4)nc3ccccc3c2=O)cc1`?
Mtb betalactam: -1

What do the screens show for `Cc1cc(C(=O)NC(c2ccccc2)[C@@]2(C)CC2C(C)C(=O)Nc2ccc3ccccc3c2)n(C)n1` (stereo not given in full)?
ugtP null kill: -6; RN4220 kill: -7

How did CCCOc1ccc(CSc2n[nH]c(C)n2)cc1 do in these assays?
PfHsp40 rescue: 4; Mtb betalactam: 5; BioA inh: 6

What do the screens show for `Cc1cccc(C2=NN(c3ccccc3)[C@@H](C(=O)N3CCOC3=O)[C@@H]2C)c1`?
ugtP null kill: 15; PfHsp40 rescue: 33*; RN4220 kill: -7; BioA inh: 2

How did CCCOc1ccc(Cc2c(Cl)nc(SC)nc2OC)cc1 do in these assays?
ugtP null kill: 89*; PfHsp40 rescue: -1; Mtb betalactam: 2; RN4220 kill: -4

How did CC/C(=C(/CC)c1ccc(O)cc1)c1ccc(O)cc1 do in these assays?
PfHsp40 rescue: 107*; Mtb betalactam: -4; BioA inh: -2

What do the screens show for `O=[N+]([O-])c1cc(Br)c(Nc2ccccc2)c([N+](=O)[O-])c1`?
ugtP null kill: 4; PfHsp40 rescue: 67*; Mtb betalactam: 100; RN4220 kill: 28; BioA inh: -1

Results for Cc1ccc(NC(=S)NC(=O)C2CCCCC2)c(Br)c1 ?
ugtP null kill: 87*; PfHsp40 rescue: 7; Mtb betalactam: 9; RN4220 kill: -1; BioA inh: -1

What do the screens show for `CCCCCCCCCn1c2c(c(=N)c3c1CCC3)CCCC2`?
ugtP null kill: 100*; PfHsp40 rescue: 6; RN4220 kill: 100*

How did CCCOc1cccc(C(=O)NC(=S)Nc2ccc(N3CCN(C)CC3)cc2)c1 do in these assays?
ugtP null kill: 95*; PfHsp40 rescue: 0; Mtb betalactam: 30; RN4220 kill: 9

What do the screens show for `C=CCn1c(SCCN2C(=O)c3ccccc3C2=O)nc2scc(-c3ccc(F)cc3)c2c1=O`?
ugtP null kill: 7; PfHsp40 rescue: -1; RN4220 kill: 2

How did CCCCCCN1N=C(C)C(C(=O)c2ccc(Cl)cc2)C1=O (stereo not given) do in these assays?
ugtP null kill: 4; PfHsp40 rescue: 519*; Mtb betalactam: 94; RN4220 kill: 16

What do the screens show for `OC(COc1ccc(Cl)cc1Cl)Cn1ccnc1` (stereo not given)?
ugtP null kill: 2; PfHsp40 rescue: -1; Mtb betalactam: -3; RN4220 kill: 3; BioA inh: 0

What do the screens show for `COC(=O)c1sc(C(C)(C)C)cc1CS(=O)(=O)c1ccc(Cl)cc1`?
ugtP null kill: 7; PfHsp40 rescue: 1; Mtb betalactam: -5; RN4220 kill: 5

What do the screens show for `O=C(O)C1=CC(c2csc3ccccc23)CC(OCc2ccc(CO)cc2)O1` (stereo not given)?
ugtP null kill: 0; RN4220 kill: 3

How did CC1(O)CC(c2ccc(Cl)cc2)=NN1C(=O)c1ccc([N+](=O)[O-])cc1 (stereo not given) do in these assays?
ugtP null kill: 98*; PfHsp40 rescue: -1; Mtb betalactam: 1; RN4220 kill: 99*

How did Cc1ccc(-c2nnc(N3CCC(C)CC3)c3ccccc23)cc1 do in these assays?
ugtP null kill: -9; PfHsp40 rescue: 10; Mtb betalactam: 59; RN4220 kill: -2
